# According to PubChem BioAssay (NCATS):
# Results filed as inconclusive are left out. Calls of active or inactive are those of the source. Calls come from the whole dose curve; as a rule, active = well fitted cell-killing curve with a large enough effect; inconclusive = small, poorly fitted or top-dose-only effect; inactive = flat fitted curve, though single readings scatter.
# Assay: NCATS anti-infectives library activity on HEK293 viability as a counter-qHTS vs the C. elegans viability qHTS (AID 1745854)
# Conditions: HEK293 viability counter-screen; series mostly up to 41.8 µM; activity change, negative = cytotoxicity: at the top concentration
# Text: Assay Development and Screening Technology Laboratory (ADST)
# National Center for Advancing Translational Sciences (NCATS), Rockville, MD
# National Institute of Health (NIH), Bethesda, Maryland
# Caenorhabditis elegans has helped elucidate the evolutionarily conserved genetics underlying pathways and cellular processes implicated in human disease and may be ideally positioned to reveal novel pharmacological properties of exiting drugs. The organism's short life cycle and microscopic size is applicable to the technical requirements of high-throughput screening. Here a quantitative high-throughput screening (qHTS)-based forward chemical biology platform has been developed using C. elegans. 384-well microtiter plate laser scanning cytometry was used in the rapid detection and quantification of the fluorescent protein-encoded phenotype to score worm viability. In a proof-of-concept study, the pharmacological qHTS profile obtained from a library of 643 anti-infective compounds.
# 1. Inglese, J., Auld, D. S., Jadhav, A., Johnson, R. L., Simeonov, A., Yasgar, A., Zheng, W., and Austin, C. P. (2006) Quantitative high-throughput screening: A titration-based approach that efficiently identifies biological activities in large chemical libraries, P Natl Acad Sci USA 103, 11473-11478.
# 2. Auld, D. S., Johnson, R. L., Zhang, Y. Q., Veith, H., Jadhav, A., Yasgar, A., Simeonov, A., Zheng, W., Martinez, E. D., Westwick, J. K., Austin, C. P., and Inglese, J. (2006) Fluorescent protein-based cellular assays analyzed by laser-scanning microplate cytometry in 1536-well plate format, Method Enzymol 414, 566-589.
# 3. Zuck, P., Lao, Z., Skwish, S., Glickman, J. F., Yang, K., Burbaum, J., and Inglese, J. (1999) Ligand-receptor binding measured by laser-scanning imaging, Proc Natl Acad Sci U S A 96, 11122-11127.
# PROTOCOL TABLE (as described by Inglese J, Shamu CE and Guy RK. 2007)
# SEQUENCE No. (e.g., 1, 2, 3, etc.); […] (e.g., C. elegans, Compounds, Incubation, Read, etc.); VALUE and DESCRIPTION.
# 1. Compounds. Library compounds and digitonin control added at 25 nL per well to 7 assay ready 1536-well Greiner white/solid bottom high base, TC plates and two DMSO control plates, transferred by Echo acoustic dispenser.
# 2. Cells. Seed 1500 HEK293 per well in 6 uL into assay ready Greiner 1536-well plates.
# 3. Incubation. Incubate plated cells with compounds at 37C in 5% CO2, 95% RH for 24 hr.
# 4. Reagent. Add 4 uL of CellTiter-Glo reagent from Promega per well of Greiner 1536-well plates with BioRAPTR FRD.
# 5. Incubation. Incubate treated cells at room temperature for 10 min., protect from light.
# 6. Detector. CellTiter-Glo luminescence measured using CCD-based camera (Viewlux) with settings as follows: Exposure, 1 sec; Gain, High; Speed, Slow; Binning, 2X.
# NOTES (numbers refer to Sequence numbers above; values are from representative experiments)
# 1. NIH Anti-Infectives library pre-dispensed into 7 assay ready 1536-well Greiner white/solid bottom high base, TC plates with Echo 555 acoustic dispenser. Most compounds dispensed at 10 mM high concentration and plated in 7-pt 1:5 inter-plate titration at 25 nl / well for a final assay concentration range of 41.7 uM - 2.7 nM. Two 1536-well Greiner assay plates of DMSO plated as screening controls to be read at the beginning and the end of the screen. Controls included DMSO vehicle control added at 25 nl/well to each well of column 1 and […] (83.3 uM final assay concentration), and Digitonin titrated 1:2 at 25 nl/ well to column 4 in duplicate for a final assay concentration range of 83.3 uM - 2.5 nM.
# 2. HEK293 cells grown for 48 hr in one T175 culture flask in DMEM high glucose media supplemented with 10% FBS and 1% Pen/Strep antibiotic. Cells trypsinized and diluted in 10 ml supplemented media, strained through 40 µm cell strainer, and diluted to a total volume of 40 ml with supplemented media. […]
# % is set by controls: 0 for no effect and ±100 for the full control effect; potency is the fitted concentration of half-maximal effect.
SMILES,"activity change, negative = cytotoxicity",Potency
O=C(COc1cccc2c(=O)[nH]ccc12)c1ccccc1,4.51% (inactive),
Nc1ncnc2c([C@@H]3N[C@H](CO)[C@@H](O)[C@H]3O)c[nH]c12,-12.1% (inactive),
COc1ccc(C(=O)C2CCN(CC(=O)N(Cc3nc4c(c(=O)[nH]3)COCC4)CC3CC3)CC2)cc1,4.86% (inactive),
Cc1cc(C)cc(C(=O)NOCCCCCC(=O)NO)c1,12.2% (inactive),
CCOCc1nc2c(N)nc3ccccc3c2n1CC(C)(C)O,-6.84% (inactive),
Cc1ccc(NC(=O)C(=O)NC2CC(C)(C)NC(C)(C)C2)cc1,-2.55% (inactive),
CC(C)c1cc(C(=O)N2CC[C@@H](NC(=O)C3CC3)C2)n[nH]1,-5.1% (inactive),
CC(C)c1cc(C(=O)N2CC[C@H](NC(=O)C3CC3)C2)n[nH]1,1.84% (inactive),
[N-]=[N+]=N[C@]1(CO)O[C@@H](n2ccc(=O)[nH]c2=O)[C@@H](O)[C@@H]1O,4.56% (inactive),
Cc1cc(OCc2nnc(SC3CCCC3)n2-c2cccnc2)ccc1-c1ccc(S(C)(=O)=O)cc1,,11.2 µM (active)
COc1c2c(cc3c1-c1c(cc4c(c1OC)OCO4)CC(C)C(C)C3)OCO2 (centres undefined),1.98% [at 29.2 µM] (inactive),
CCN(CC)Cc1ccc(C(=O)N(CCc2ccccc2OC)[C@@H]2CCNC2)cc1,-32.1% (inactive),
CCO[C@@H]1OC(=O)C[C@@H]1NC(=O)[C@@H]1CCCN1C(=O)[C@@H](NC(=O)c1ccc(N)c(Cl)c1)C(C)(C)C,-0.0804% (inactive),
C[C@@]1(O)[C@H](O)[C@@H](CO)O[C@H]1n1ccc(N)nc1=O,13.6% [at 83.3 µM] (inactive),
CS(=O)(=O)c1ccc(-c2nnc(/C=C/c3nnc(-c4ccc(C#N)cc4)o3)n2-c2ccccc2Cl)nc1,-16.7% (inactive),
O=C(/C=C/c1cccc(S(=O)(=O)Nc2ccccc2)c1)NO,8.85% (inactive),
O=C(c1ccccc1)c1ccc2nc(NC(=O)c3csc(C4CCN(c5ncnc6ccsc56)CC4)n3)[nH]c2c1,,10 µM (active)
COC(=O)[C@@]1(c2ccc(C)cc2)C[C@H]1CN1CCC(O)(c2ccccc2)CC1,-9.71% (inactive),
C[C@H](NC(=O)CCc1nc2ccccc2c(=O)[nH]1)c1ccccc1,8.17% (inactive),
CN1CCc2nc(C(=O)N[C@@H]3C[C@@H](C(=O)N(C)C)CC[C@@H]3NC(=O)C(=O)Nc3ccc(Cl)cn3)sc2C1,-1.41% (inactive),
CCCCc1nc2cc(/C=C/C(=O)NO)ccc2n1CCN(CC)CC,1.39% (inactive),
CC(C)C[C@H](CC(=O)NO)C(=O)N[C@@H](Cc1ccc2ccccc2c1)C(=O)N[C@@H](C)C(=O)NCCN,18.5% (inactive),
CCNCc1nc2c(N)nc3ccccc3c2n1CC(C)(C)O,-18.3% (inactive),
O=C(N/N=C/c1ccc(O)c(O)c1)c1cc2ccccc2cc1O,-18.2% (inactive),
CC(C)C(NC(=O)c1ccc2ccccc2n1)C(=O)NC(CC(=O)O)C(=O)COc1c(F)cccc1F (centres undefined),11.8% (inactive),
N#C[C@@H]1CCCN1C(=O)CNC12CC3CC(CC(O)(C3)C1)C2,-13.7% (inactive),
CCOc1cc2ncc(C#N)c(Nc3ccc(F)c(Cl)c3)c2cc1NC(=O)/C=C/CN(C)C,-7.62% (inactive),
CN[C@H](CC(C)C)C(=O)N[C@H]1C(=O)N[C@@H](CC(N)=O)C(=O)N[C@H]2C(=O)N[C@H]3C(=O)N[C@H](C(=O)N[C@H](C(=O)O)c4cc(O)cc(O)c4-c4cc3ccc4O)[C@H](O[C@H]3C[C@](C)(N)[C@@H](O)[C@H](C)O3)c3ccc(c(Cl)c3)Oc3cc2cc(c3O[C@@H]2O[C@H](CO)[C@@H](O)[C@H](O)[C@H]2O[C@H]2C[C@](C)(NCc3ccc(-c4ccc(Cl)cc4)cc3)[C@@H](O)[C@H](C)O2)Oc2ccc(cc2Cl)[C@H]1O,-19.9% (inactive),
Cc1cc(N2CCN([C@@H]3CN[C@H](C(=O)N4CCSC4)C3)CC2)n(-c2ccccc2)n1,0.71% (inactive),
